Source: the supplement of paper PMC11732987, “Enantioselective OTUD7B fragment discovery through chemoproteomics screening and high-throughput optimisation” (Communications Chemistry, 2025)

Tests used:
Assay in all cases: log2 ratio of Biotin-Ahx-Ub-VS probe labelling (fragment/DMSO); higher = less target engagement (more negative = stronger competition), active = hit call of the paper (q ≤ 0.05, log2 ratio ≤ -1)
Settings in all cases: compound concentration: 200 uM; treatment time: 3 h
USP34 = USP34 (UniProt Q70CQ2)
Outline: (§1)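 Each value is an average log2 ratio of fragment to vehicle, tested by unpaired t-test. The underlying Spectronaut label-free quantities were global-median-normalised, and only proteins with ≥2 unique peptides were included. Triplicate HEK293T lysate samples (495 µg) were exposed to fragment at 200 µM or vehicle for 3 h, then to Biotin-Ahx-Ub-VS at 0.5 µM final for 1 h, before NeutrAvidin enrichment of labelled DUBs, LysC and trypsin digestion, and diaPASEF LC-MS/MS.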

USP36 = target: T1, USP36 (UniProt Q9P275)
T1 sequence (whole entry): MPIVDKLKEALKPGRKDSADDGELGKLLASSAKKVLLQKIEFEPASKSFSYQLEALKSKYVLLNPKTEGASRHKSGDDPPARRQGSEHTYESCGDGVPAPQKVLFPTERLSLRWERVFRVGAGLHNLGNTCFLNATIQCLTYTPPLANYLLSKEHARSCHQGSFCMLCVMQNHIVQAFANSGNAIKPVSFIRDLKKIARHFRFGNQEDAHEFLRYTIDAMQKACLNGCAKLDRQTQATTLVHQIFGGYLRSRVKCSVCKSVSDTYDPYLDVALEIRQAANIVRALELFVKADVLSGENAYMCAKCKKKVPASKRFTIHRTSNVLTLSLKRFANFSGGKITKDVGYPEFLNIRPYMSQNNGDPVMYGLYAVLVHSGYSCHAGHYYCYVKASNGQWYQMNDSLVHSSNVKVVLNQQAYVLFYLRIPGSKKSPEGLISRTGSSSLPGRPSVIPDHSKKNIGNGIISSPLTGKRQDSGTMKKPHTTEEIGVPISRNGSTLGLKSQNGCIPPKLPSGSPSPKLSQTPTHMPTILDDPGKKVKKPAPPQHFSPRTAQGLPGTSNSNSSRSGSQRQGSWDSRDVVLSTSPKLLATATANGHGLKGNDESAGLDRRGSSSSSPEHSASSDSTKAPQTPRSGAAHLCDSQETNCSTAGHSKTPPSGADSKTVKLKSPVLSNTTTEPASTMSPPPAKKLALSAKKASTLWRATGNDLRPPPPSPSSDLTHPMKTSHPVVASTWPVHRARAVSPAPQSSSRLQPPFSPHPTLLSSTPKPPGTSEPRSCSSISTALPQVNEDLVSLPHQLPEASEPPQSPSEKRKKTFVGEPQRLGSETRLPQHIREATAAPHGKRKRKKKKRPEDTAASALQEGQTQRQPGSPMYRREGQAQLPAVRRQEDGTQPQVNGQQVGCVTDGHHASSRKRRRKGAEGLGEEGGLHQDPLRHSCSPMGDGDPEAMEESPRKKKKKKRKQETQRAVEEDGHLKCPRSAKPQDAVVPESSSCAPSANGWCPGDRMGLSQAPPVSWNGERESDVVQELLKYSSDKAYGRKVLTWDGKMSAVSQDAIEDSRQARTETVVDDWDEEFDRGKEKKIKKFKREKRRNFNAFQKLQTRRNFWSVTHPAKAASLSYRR
Outline: as §1

USP38 = target: T2, USP38 (UniProt Q8NB14)
T2 sequence (whole entry): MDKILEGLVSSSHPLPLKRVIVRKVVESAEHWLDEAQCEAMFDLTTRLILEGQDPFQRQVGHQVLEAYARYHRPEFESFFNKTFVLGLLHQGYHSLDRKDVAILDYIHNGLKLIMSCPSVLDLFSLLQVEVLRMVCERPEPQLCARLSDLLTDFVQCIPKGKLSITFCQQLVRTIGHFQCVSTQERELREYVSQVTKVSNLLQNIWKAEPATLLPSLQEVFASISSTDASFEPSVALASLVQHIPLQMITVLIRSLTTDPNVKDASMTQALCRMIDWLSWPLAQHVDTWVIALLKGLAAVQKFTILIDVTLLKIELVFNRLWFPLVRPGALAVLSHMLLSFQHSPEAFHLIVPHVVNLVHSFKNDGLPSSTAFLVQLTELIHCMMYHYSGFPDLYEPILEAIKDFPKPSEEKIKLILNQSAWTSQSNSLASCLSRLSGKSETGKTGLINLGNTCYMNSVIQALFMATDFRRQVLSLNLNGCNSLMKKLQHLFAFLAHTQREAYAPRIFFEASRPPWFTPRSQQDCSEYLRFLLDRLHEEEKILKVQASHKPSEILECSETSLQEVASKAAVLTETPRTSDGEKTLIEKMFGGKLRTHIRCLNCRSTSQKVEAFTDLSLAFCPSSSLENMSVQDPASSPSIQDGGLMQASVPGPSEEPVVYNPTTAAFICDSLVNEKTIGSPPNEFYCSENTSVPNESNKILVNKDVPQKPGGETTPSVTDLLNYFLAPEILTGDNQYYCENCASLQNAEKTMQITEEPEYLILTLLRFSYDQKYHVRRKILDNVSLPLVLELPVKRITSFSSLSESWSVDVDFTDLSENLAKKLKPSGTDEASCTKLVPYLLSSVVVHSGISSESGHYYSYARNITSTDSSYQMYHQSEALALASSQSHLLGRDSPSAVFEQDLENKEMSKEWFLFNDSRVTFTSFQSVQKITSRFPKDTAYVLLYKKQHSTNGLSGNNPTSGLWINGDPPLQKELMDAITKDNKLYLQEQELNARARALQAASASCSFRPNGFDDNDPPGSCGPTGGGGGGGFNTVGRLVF
Outline: as §1

USP39 = target: T3, USP39 (UniProt Q53GS9)
T3 sequence (whole entry): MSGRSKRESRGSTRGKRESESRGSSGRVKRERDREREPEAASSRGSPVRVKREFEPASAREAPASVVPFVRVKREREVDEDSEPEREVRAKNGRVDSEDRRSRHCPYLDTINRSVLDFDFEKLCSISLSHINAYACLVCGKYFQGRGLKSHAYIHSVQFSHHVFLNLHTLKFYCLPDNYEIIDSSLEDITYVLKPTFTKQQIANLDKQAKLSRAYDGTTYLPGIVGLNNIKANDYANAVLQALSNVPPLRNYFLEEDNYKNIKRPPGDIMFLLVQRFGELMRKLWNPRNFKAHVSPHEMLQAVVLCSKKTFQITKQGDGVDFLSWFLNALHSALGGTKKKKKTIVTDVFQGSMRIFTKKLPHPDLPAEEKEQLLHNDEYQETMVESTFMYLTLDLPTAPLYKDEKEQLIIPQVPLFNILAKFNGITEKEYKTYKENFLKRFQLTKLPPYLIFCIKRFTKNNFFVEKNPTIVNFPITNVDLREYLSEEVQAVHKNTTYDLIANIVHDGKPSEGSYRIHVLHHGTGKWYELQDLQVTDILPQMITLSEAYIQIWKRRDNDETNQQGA
Outline: as §1

USP4 = target: T4, USP4 (UniProt Q13107)
T4 sequence (whole entry): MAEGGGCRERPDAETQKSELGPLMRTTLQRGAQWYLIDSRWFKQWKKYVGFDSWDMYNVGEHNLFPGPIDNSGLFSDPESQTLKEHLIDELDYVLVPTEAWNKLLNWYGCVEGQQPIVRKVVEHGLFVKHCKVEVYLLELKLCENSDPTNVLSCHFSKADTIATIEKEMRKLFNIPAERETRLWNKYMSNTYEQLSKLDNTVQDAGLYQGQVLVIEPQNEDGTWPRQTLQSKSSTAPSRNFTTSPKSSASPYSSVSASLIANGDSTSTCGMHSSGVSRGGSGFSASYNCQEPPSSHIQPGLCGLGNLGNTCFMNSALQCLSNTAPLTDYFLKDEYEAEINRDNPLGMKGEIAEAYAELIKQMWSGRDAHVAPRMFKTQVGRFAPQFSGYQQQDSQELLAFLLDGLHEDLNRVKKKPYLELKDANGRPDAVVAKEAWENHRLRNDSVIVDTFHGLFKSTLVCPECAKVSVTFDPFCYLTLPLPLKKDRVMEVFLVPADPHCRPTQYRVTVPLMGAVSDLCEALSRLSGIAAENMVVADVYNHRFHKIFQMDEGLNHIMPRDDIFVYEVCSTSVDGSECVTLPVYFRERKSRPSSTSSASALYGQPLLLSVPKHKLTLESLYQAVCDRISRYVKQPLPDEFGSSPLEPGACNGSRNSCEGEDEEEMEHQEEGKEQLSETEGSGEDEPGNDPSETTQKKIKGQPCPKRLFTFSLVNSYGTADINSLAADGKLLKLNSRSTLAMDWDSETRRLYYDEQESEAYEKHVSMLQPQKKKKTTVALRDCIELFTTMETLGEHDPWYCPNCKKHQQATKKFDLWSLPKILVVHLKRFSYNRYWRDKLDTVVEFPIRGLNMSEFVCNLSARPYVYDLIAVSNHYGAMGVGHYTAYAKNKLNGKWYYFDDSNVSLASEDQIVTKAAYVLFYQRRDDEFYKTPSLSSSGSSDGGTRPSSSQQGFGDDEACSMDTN
Outline: as §1

Measured: log2 ratio of Biotin-Ahx-Ub-VS probe labelling

Sequence of USP34 (Q70CQ2 whole entry, the tested form may be a part): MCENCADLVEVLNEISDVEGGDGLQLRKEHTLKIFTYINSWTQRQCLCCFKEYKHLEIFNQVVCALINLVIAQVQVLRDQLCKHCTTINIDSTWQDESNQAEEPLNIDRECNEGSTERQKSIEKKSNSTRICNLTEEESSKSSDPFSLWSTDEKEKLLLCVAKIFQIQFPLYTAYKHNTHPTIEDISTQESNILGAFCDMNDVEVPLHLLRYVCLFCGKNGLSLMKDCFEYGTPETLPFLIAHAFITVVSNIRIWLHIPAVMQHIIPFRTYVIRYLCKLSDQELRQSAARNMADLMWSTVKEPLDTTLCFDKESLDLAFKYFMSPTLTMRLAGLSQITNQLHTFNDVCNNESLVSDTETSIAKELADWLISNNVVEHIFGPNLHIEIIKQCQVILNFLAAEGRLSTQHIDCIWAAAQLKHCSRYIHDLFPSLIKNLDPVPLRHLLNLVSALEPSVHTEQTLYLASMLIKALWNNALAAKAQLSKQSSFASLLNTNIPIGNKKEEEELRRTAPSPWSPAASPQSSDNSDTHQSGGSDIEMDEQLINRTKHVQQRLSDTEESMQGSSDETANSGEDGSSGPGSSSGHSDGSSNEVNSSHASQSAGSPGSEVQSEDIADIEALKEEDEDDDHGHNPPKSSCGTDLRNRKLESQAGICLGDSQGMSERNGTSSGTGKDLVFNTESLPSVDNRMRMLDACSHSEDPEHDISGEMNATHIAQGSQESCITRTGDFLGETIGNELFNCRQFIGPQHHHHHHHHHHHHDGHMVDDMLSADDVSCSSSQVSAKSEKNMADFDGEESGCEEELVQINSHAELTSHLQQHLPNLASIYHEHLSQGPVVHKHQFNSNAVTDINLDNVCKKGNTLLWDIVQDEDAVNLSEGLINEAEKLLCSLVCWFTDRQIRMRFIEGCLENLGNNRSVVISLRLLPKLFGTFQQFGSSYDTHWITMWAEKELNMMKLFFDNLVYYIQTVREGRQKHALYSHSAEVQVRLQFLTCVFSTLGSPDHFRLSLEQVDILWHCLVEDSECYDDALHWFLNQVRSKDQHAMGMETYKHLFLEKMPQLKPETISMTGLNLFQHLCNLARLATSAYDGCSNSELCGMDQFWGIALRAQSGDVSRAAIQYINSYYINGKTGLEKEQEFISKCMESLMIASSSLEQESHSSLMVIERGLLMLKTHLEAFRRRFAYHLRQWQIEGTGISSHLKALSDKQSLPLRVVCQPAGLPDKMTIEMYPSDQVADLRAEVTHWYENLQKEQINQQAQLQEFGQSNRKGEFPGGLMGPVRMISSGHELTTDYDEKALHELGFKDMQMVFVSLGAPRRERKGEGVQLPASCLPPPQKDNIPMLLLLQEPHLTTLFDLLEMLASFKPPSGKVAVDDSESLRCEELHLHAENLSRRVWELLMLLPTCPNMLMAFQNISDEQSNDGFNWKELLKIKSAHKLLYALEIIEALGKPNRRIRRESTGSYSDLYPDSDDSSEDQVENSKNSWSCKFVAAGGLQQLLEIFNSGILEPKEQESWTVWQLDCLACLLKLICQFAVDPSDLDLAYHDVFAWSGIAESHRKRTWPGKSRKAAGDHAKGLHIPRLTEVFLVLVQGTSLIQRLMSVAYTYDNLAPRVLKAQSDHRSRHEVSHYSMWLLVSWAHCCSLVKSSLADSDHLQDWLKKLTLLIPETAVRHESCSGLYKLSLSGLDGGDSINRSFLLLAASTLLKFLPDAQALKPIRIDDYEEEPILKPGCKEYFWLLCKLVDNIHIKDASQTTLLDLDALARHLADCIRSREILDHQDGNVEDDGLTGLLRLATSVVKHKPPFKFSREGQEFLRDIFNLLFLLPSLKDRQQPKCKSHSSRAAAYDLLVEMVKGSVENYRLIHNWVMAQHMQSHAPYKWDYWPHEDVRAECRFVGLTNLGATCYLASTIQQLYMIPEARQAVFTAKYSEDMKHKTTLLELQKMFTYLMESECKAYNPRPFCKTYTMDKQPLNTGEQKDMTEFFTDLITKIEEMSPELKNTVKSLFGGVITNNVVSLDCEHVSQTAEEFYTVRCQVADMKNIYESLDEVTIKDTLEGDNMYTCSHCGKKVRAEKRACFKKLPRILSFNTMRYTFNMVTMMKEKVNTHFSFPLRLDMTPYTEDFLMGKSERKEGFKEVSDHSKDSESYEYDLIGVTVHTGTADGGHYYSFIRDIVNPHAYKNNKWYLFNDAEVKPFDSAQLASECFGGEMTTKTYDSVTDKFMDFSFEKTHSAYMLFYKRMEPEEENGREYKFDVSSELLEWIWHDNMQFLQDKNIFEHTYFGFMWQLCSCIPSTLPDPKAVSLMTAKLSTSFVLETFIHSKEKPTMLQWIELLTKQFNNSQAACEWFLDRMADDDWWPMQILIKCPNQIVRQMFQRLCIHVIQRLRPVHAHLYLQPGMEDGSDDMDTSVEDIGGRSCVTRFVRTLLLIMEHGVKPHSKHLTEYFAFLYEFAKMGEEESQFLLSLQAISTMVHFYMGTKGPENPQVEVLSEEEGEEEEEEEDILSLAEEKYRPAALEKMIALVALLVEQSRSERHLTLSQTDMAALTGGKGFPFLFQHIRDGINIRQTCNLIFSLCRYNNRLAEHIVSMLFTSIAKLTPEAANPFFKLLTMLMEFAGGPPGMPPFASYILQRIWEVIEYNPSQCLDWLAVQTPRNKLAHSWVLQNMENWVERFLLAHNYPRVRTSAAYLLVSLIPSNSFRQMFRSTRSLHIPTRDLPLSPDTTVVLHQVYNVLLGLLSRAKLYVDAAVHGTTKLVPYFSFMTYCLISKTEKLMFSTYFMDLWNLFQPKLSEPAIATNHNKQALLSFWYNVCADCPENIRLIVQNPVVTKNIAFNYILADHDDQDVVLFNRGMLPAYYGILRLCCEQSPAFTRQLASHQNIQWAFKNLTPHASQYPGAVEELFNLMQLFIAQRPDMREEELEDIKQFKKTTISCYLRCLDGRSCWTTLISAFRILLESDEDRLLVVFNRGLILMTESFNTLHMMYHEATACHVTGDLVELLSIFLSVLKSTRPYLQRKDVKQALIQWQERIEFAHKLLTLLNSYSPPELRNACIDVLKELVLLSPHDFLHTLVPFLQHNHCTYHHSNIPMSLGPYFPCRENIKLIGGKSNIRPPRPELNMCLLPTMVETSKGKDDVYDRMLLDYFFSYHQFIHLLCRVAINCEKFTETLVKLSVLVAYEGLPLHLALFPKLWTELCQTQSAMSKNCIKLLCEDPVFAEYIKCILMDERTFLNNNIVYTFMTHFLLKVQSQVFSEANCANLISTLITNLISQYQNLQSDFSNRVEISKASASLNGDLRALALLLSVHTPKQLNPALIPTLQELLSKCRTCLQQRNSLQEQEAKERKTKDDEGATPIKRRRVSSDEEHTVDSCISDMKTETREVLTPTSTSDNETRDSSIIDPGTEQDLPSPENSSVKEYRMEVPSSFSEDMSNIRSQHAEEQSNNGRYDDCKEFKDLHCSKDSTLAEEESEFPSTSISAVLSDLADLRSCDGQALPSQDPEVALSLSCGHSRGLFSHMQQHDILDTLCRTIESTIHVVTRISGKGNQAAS

NC(=O)C1CCCN(C(=O)CCl)C1 (stereo not given)
inactive: USP34 -0.00128 | USP36 0.0237 | USP38 -0.242 | USP39 -0.334 | USP4 -0.0203
